# Screening data from PubChem.
# DT40 TDP1 no CPT – qHTS for Inhibitors of human tyrosyl-DNA phosphodiesterase 1 (TDP1): qHTS in cells in absence of CPT; DT40 Tdp1-/- hTDP1 cells, no CPT, ATP luminescence, 48 h; 15% of 420,000 active; Potency, µM (top dose mostly 46.2 µM), inactives show at the top dose activity change, negative = growth inhibition, hits mostly inhibitors; AID 686978, 2013; also: potency is read from the fitted curve at half-maximal effect; nearly all actives have a fitted effect of over 55% in size
#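 Seeded 400 DT40-hTDP1 cells/well (vehicle DMSO, no 20 nM CPT); pinned compounds; ≥48 hr at 37 °C; CellTiter-Glo luminescence as viability measure.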
# HT1080-NT tox – kills 2HG-producing HT-1080-NT fibrosarcoma cells. HT-1080-NT fibrosarcoma viability, CellTiter-Glo ATP luminescence, 48 h. Potency, µM (doses to about 46.1 µM), inactives show top-dose activity, negative = less viability, usual class: cytotoxic. 1.6% of 360,000 active;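 also: NT is the 2HG producing partner of a matched IDH1 knockdown line; potency is read from the fitted curve at half-maximal effect; 0% = DMSO-treated cells and -100% = media-only wells without cells; nearly all actives have a fitted effect of over 55% in size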
#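 Read-out is CellTiter-Glo luminescence after 10 minutes at room temperature, following 48 hours' compound treatment of HT-1080-NT cells (750 cells/well, RPMI, 5% FBS, 37 degrees C).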
# ELG1 repair inh – blocks ELG1-dependent DNA repair in HEK293T cells. AID 504467. Potency, µM (highest dose often 46.1 µM), without a hit: at the top dose activity change, negative = inhibition, hits mostly inhibitors. HEK293T ELG1-luciferase reporter, luminescence, 16 h; DNA damage induced by 5-fluorouridine. 2.3% of 330,000 active; also: potency is read from the fitted curve at half-maximal effect; nearly all actives have a fitted effect of over 55% in size
#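 In this reporter screen, reduction of luminescence relative to DMSO vehicle indicated activity. Compounds and 5-fluorouridine were added together to 2,000 cells per well, incubated for 16 hr at 37 °C, then developed with ONE-Glo.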
# TDP1 cell CPT – growth inhibition of DT40 Tdp1-/-;hTDP1 cells with camptothecin (screen for TDP1 inhibitors); Potency, µM (highest dose often 46.2 µM), for the others: at the top dose activity change, negative = growth inhibition, actives largely listed as inhibitors; 12% of 420,000 active; AID 686979; chicken DT40 Tdp1-/-;hTDP1 cells + 20 nM CPT, ATP luminescence, 48 h; also: potency is read from the fitted curve at half-maximal effect; nearly all actives have a fitted effect of over 55% in size
#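 Chicken DT40 Tdp1-/- cells complemented with human TDP1, 400 cells/well, exposed to compounds plus 20 nM camptothecin for at least 48 h at 37 C; viability read as ATP content by CellTiter-Glo luminescence.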
# HT1080 IDH1KD tx – kills HT-1080 cells with IDH1 knockdown | AID 686971 | 2% of 360,000 active | Potency, µM (highest dose often 46.1 µM), for the others: at the top dose activity, negative = toxicity, hits mostly cytotoxic | HT-1080 IDH1 knockdown viability, ATP luminescence, 48 h;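 also: potency is read from the fitted curve at half-maximal effect; 0% = DMSO wells and -100% = cell-free medium wells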
#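 In this qHTS, HT-1080 cells depleted of IDH1 are exposed for 48 h at 37 °C to compound titrations. Toxicity is scored from CellTiter-Glo luminescence, with DMSO as full viability and medium alone as none.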
# IL1B secr inh – blocks inflammasome-driven IL-1 beta release; THP-1 LPS/ATP IL-1B secretion, AlphaLISA, 16 h; stronger effect = lower value; activity change, % at 57.5 µM; 4.7% of 360,000 active; in the data active = activity change below about -50%; inconclusive = mostly about -30% to -49%
#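 THP-1 cells pretreated 1 hr with compounds (up to 57.5 uM final), then stimulated with LPS (250 ng/mL final) plus ATP (1.25 mM final); secreted IL-1B measured by AlphaLISA after 16 hr, decreased signal indicating inhibition.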
# Active calls of the source: *; u = inconclusive; x = not tested or not shown; ! = a repeat was not active; [ ] = another dose, or the depositor's remark. An excerpt weighted towards active compounds, which were near 19% of everything screened. Unless noted, calls follow the shape of the dose curve; as a rule, active = well fitted curve in the direction sought with a large enough effect; inconclusive = small, poorly fitted or top-dose-only effect, or another doubt; inactive = no such curve, though single readings can be large; an effect the other way counts as inactive or inconclusive. Unless noted, % is scaled to controls: 0 for no effect and ±100 for the full control effect.
SMILES,DT40 TDP1 no CPT,HT1080-NT tox,ELG1 repair inh,TDP1 cell CPT,HT1080 IDH1KD tx,IL1B secr inh
CCCOc1ccc(N2CC(C(=O)NCCc3ccc(OC)c(OC)c3)CC2=O)cc1 (centres undefined),4%,2%,5%,4%,2%,24
COc1ccc(C(C)=O)cc1CN1C(=O)C(Cc2ccccc2)ON=C1c1ncccc1C (centres undefined),u,1%,x,21µM*,15%,-25
CCOC1=C2CN(S(=O)(=O)c3ccc(C)cc3)[C@H](c3ccccc3)C[C@H]2[C@H]2C(=O)N(c3ccccc3)C(=O)[C@H]2C1,-7%,17%,x,-9%,29%,18
CCOC(=O)C1CCCN(CCc2ccccc2)C1 (centres undefined),-4%,5%,-9%,-6%,6%,-9
N=c1n(Cc2ccccc2)c2ccccc2n1Cc1ccccc1,21µM*,u,u,18µM*,-25%,x
Cc1cccc(NC(=O)CSc2cn(CC(=O)N3CCCC3)c3ccccc23)c1C,u,x,x,-27%,x,x
CC(=O)C1C(c2ccc(F)cc2)C2C(C)=NN=C2CC1(C)O (centres undefined),3%,-16%,-3%,0%,7%,17
OC1Cc2ccccc2C1Nc1cccc(C(F)(F)F)c1 (centres undefined),u,-1%,x,-3%,11%,-66*
CCN(CC)S(=O)(=O)c1ccc(OC)c(NC(=O)c2ccc([N+](=O)[O-])cc2)c1,u,0%,-3%,u,-8%,u
Cn1c(SCC(=O)Nc2ccc3nc(SCC(=O)N4CCCC4)sc3c2)nnc1-c1ccccc1,u,-9%,21µM*,-11%,-19%,u
Cc1[nH]n(C(N)=S)c(=O)c1N=Nc1cccc(C(F)(F)F)c1,u,-5%,u,u,-6%,4
O=C(CN1C=NS(=O)(=O)c2ccccc21)Nc1ccc(F)cc1,-15%,x,x,-2%,x,x
O=C1NCC(c2ccccc2)C1C(=O)N/N=C\c1ccc(-c2cccc(Cl)c2Cl)o1 (centres undefined),u,u,u,-14%,u,-17
CC(=O)OC[C@@]1(O)C[C@@]23CC[C@@H]4c5ccoc5CC[C@@]4(C)[C@@H]2CCC1C3,-21%[9.04 µM],x,x,-14%[9.04 µM],x,x
O=C(c1ccc2c(=O)n(C3CCCC3)c(=S)[nH]c2c1)N1CCc2ccccc21,21µM*,-7%,-3%,12µM*,-6%,0
CCCn1c(N)c(C(=O)CSc2nc(C)cs2)c(=O)n(C)c1=O,12µM*,-9%,u,u,-13%,9
c1ccc(CN2CCN(c3nc(NCc4ccco4)c4ccccc4n3)CC2)cc1,23µM*,-24%,u,u,u,-64*
COc1ccc(CN2CCCC(C(=O)Nc3cccc(-n4cnnn4)c3)C2)c(C)c1C (centres undefined),u,-24%,-29%,u,-15%,-5
CCn1c(=S)sc2c(=O)n(CC(=O)Nc3ccccc3C(F)(F)F)c(C)nc21,u,0%,u,-23%,2%,-4
COc1cccc(CNC(=O)c2c(C)nn(-c3cccc(C)c3)c2-n2cccc2)c1,15µM*,x,x,u,x,x
COc1cc(NC(C)CCCN)c2ncccc2c1 (centres undefined),7.2µM*!,16µM*,1%,u,u,-11
COc1cccc(Cn2c(=O)c(-c3ccc(Cl)cc3)nc3cnc(N(C)C)nc32)c1,18%,x,x,7%,x,x
CCOC(=O)C1(Cc2ccccc2)CCN(Cc2ccc(C)s2)CC1,23µM*,-17%,u,u,-29%,-26
O=C(Nc1cccc(-c2cnc3ccccc3n2)c1)c1ccc(Cl)cc1,-12%,16%,14%,-24%,14%,9
Cc1nc(N2CCN(S(=O)(=O)c3ccccc3C#N)CC2)c2c(-c3cccs3)csc2n1,21µM*,-2%,18µM*,u,-13%,-3
SMILES,DT40 TDP1 no CPT,HT1080-NT tox,ELG1 repair inh,TDP1 cell CPT,HT1080 IDH1KD tx,IL1B secr inh
CCCc1cc(=O)oc2cc(C)cc(OC(C)C(=O)N[C@@H](Cc3c[nH]c4ccccc34)C(=O)O)c12 (some centres undefined),-7%,8%,0%,-8%,0%,19
CN(N)c1nc(-c2ccccc2)cc(-c2ccccc2)n1,u,0%,u,u,-5%,-64*
CCC(C)Sc1ccc([C@@H]2[C@H]3C(=O)N(CC)C(=O)[C@H]3[C@]3(C(=O)OC)CCCN23)cc1OC (some centres undefined),23µM*,1%,-12%,23µM*,0%,-6
C[C@]12c3[nH]c4ccc(Cl)cc4c3CCN1C(=O)[C@@H](CC(=O)NCc1cccc(C(F)(F)F)c1)C[C@@H]2C(=O)N1CCCCC1,21µM*,5%,23µM*,u,6%,u
COc1ccccc1C(=O)NC(=O)COC(=O)c1cnc(C)cn1,0%,-7%,-1%,1%,-2%,9
COc1ccc(-c2noc(N3CCC(C(=O)N(C)c4cc(Cl)ccc4OC)CC3)n2)cc1,u,x,x,16µM*,x,x
Cc1ccc(NC(=O)c2sc(N)nc2-c2ccccc2)cc1C,u,-2%,-11%,7%,-23%,-16
COC(=O)[C@@H]1CCCN1Cc1ccc2c(c1)CN(Cc1cccc(Cl)c1)CCO2,-25%,x,x,0%[9.04 µM],x,x
Cc1ccc(Nc2nc(N/N=C/c3c[nH]c4ccccc34)nc(N3CCOCC3)n2)cc1,8.2µM*,u,16µM*,21µM*,u,-67*
NC(=O)c1ccc[n+]([C@@H]2O[C@H](COP(=O)([O-])OP(=O)(O)OC[C@H]3O[C@@H](n4cnc5c(N)ncnc54)[C@H](O)[C@@H]3O)[C@@H](O)[C@H]2O)c1,-18%[21.1 µM],x,x,7%[21.1 µM],x,x
c1ccc(-c2ccccc2OCCCCn2ccnc2)cc1,26µM*,-4%,-4%,23µM*,0%,-58*
Cc1cccc(OCCc2c(C)[nH]c(=S)[nH]c2=O)c1,16µM*,u,u,u,u,-6
CCOC(=O)C1=CN(Cc2ccco2)S(=O)(=O)N(C)C1CC (centres undefined),-26%,-7%,11%,u,-2%,-6
C=CCN(c1ccccc1)S(=O)(=O)c1cccc(C(=O)NCc2ccncc2)c1,u,-3%,8.2µM*,u,-2%,-11
COc1ccc2nc3cc([N+](=O)[O-])ccc3c(NNc3ccc([N+](=O)[O-])cc3)c2c1,9.2µM*,-23%,x,10µM*,-2%,-8
COc1cccc(C(=O)N2CCN(C(=O)c3ccc(-c4ccccc4)cc3)CC2)c1OC,u,-10%,u,u,-3%,0
